# Bioassay records (PubChem)
# KB-V1 cytotox: qHTS assay for MDR1-selective chemotherapeutics: Primary screen using the drug-selected MDR subline cells KB-V1. KB-V1 MDR cells viability, CellTiter-Glo, 72 h. Potency, µM (highest dose often 46.1 µM), most hits filed as cytotoxic. actives 3.4% (n = 400,000). AID 1347076, 2019; further: nearly all actives have a fitted effect of over 60% in size
#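 qHTS viability screen in drug-selected KB-V1 MDR cells: 72 h compound treatment at 37 degrees C, ATP luminescence end point.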
# HT1080 IDH1KD tx: qHTS for induction of synthetic lethality in tumor cells producing 2HG: qHTS for the HT-1080-IDH1KD cell line. actives 2% (n = 360,000). Potency, µM (highest dose often 46.1 µM), inactives show top-dose activity, negative = toxicity, hits mostly cytotoxic. HT-1080 IDH1 knockdown viability, ATP luminescence, 48 h;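 further: 0% = DMSO wells and -100% = cell-free medium wells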
#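 HT-1080-IDH1KD cells (IDH1 knocked down), 750/well in RPMI with 5% FBS, treated with compound 48 h at 37 degrees C. Viability by CellTiter-Glo luminescence, normalised to DMSO and no-cell wells; concentration-response curves classed.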
# TDP1 cell CPT: qHTS for Inhibitors of human tyrosyl-DNA phosphodiesterase 1 (TDP1): qHTS in cells in presence of CPT; AID 686979, 2013; actives 12% (n = 420,000); chicken DT40 Tdp1-/-;hTDP1 cells + 20 nM CPT, ATP luminescence, 48 h; Potency, µM (top dose mostly 46.2 µM), for the others: at the highest dose activity change, negative = growth inhibition, actives largely listed as inhibitors; further: nearly all actives have a fitted effect of over 55% in size
#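 Cell growth measured by CellTiter-Glo luminescence after a minimum 48 h, 37 C compound exposure with 20 nM CPT in Tdp1-knockout DT40 cells stably expressing hTDP1, seeded 400/well; qHTS titration format.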
# HT1080NT lethal: qHTS for induction of synthetic lethality in tumor cells producing 2HG: qHTS for the HT-1080-NT fibrosarcoma cell line; Potency, µM (highest dose often 46.1 µM), for the others: at the top dose activity, negative = less viability, usual class: cytotoxic; actives 1.6% (n = 360,000); HT-1080-NT fibrosarcoma viability, CellTiter-Glo ATP luminescence, 48 h;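 further: NT is the 2HG producing partner of a matched IDH1 knockdown line; 0% = DMSO-treated cells and -100% = media-only wells without cells; nearly all actives have a fitted effect of over 55% in size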
#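 Viability by CellTiter-Glo luminescence after 48 h compound exposure at 37C of HT-1080-NT cells (750/well, RPMI, 5% FBS). % activity scaled between DMSO wells and medium-only wells, then curve-fitted and categorized by curve class.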
# KB-3-1 tox: qHTS assay for MDR1-selective chemotherapeutics: Primary screen using the parental adenocarcinoma cell KB-3-1. KB-3-1 viability, CellTiter-Glo ATP luminescence, 72 h. Potency, µM (titrated, usually from 46.1 µM), most hits filed as cytotoxic. actives 1.4% (n = 400,000); further: nearly all actives have a fitted effect of over 60% in size
#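 Parental KB-3-1 viability, qHTS format: 72 h compound exposure, 37 °C; CellTiter-Glo; media-only wells and DMSO plates as controls; concentration-effect fits on corrected data.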
# TDP1 cell noCPT: qHTS for Inhibitors of human tyrosyl-DNA phosphodiesterase 1 (TDP1): qHTS in cells in absence of CPT | DT40 Tdp1-/- hTDP1 cells, no CPT, ATP luminescence, 48 h | Potency, µM (highest dose often 46.2 µM), without a hit: top-dose activity change, negative = growth inhibition, actives largely listed as inhibitors | actives 15% (n = 420,000) | AID 686978, 2013; further: nearly all actives have a fitted effect of over 55% in size
#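 No-CPT arm: Tdp1-/-;hTDP1 DT40 cells (400/well) plus compounds, incubated ≥48 hr at 37 °C. Readout CellTiter-Glo luminescence.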
# * marks the source's active call; other numbers are inactive results; i = inactive; ? = inconclusive; . = no result shown. Most compounds without a hit are left out; they make up all but 19% or so of the library. The call rests on the fitted dose curve; in most records, active means well fitted curve in the direction sought with a large enough effect; inconclusive means small, poorly fitted or top-dose-only effect, or another doubt; inactive means no such curve, though single readings can be large; an effect the other way counts as inactive or inconclusive. Unless noted, on the % scale 0 is the no-effect control and ±100 the full control effect; potency means the concentration at half of the fitted maximal effect.
SMILES,KB-V1 cytotox,HT1080 IDH1KD tx,TDP1 cell CPT,HT1080NT lethal,KB-3-1 tox,TDP1 cell noCPT
O=C(NN1CCOCC1)c1cc(-c2ccncc2)nc2ccccc12,i,9%,-7%,?,i,-29%
CC(C)(C)c1ccc(OCCC(=O)Nc2cccc(S(=O)(=O)NC3=NCCCCC3)c2)cc1,?,?,23µM*,?,?,23µM*
CCOc1ccccc1O[C@H](c1ccccc1)[C@H]1CNCCO1,i,-11%,30µM*,-3%,i,19µM*
Cc1c(C(=O)N2CCCCCC2)c(S(=O)(=O)Nc2ccc(OC(F)(F)F)cc2)c(C)n1C,i,.,23µM*,.,i,16µM*
CSc1nnc2c(n1)OC(c1ccccn1)N(C(C)=O)c1ccccc1-2 (stereo not drawn),i,19%,12%,23%,i,-5%
CCN1CCc2c(sc(NC(=O)Cc3ccccc3)c2C(=O)OC)C1,i,-14%,12µM*,-10%,i,?
O=c1cc(O)c2c([nH]1)CCC2,i,.,-5%,.,?,-12%
COc1cc(OC)c(N(C)S(=O)(=O)c2cccc(C(=O)Nc3nc(C)cs3)c2)cc1Cl,?,-12%,16µM*,-8%,i,?
CCC(C)NC(=O)c1csc2c1CCCCC2 (stereo not drawn),i,0%,-9%,4%,i,-9%
COc1ccc(C2(CNC(=O)C(=O)Nc3ccc(F)cc3)CCCC2)cc1OC,i,.,18µM*,.,?,18µM*
COc1ccc(N(Cc2ccccc2)C(=O)CSc2nnc(Cn3nnc4ccccc43)o2)cc1,8.2µM*,-18%,26µM*,-2%,?,23µM*
N=C(N)SCc1cccc2c(=O)cc(-c3ccccc3)oc12,i,.,4.5µM*,.,?,7.1µM*
CCOC(=O)[C@]12CCCC=C1N(Cc1ccc(Cl)cc1Cl)C(=O)[C@H](CC(=O)NCCCN1CCCC1=O)C2,i,10%,?,2%,i,?
CCOc1ccc(N2CC(c3nc(-c4cc(OC)c(OC)c(OC)c4)no3)CC2=O)cc1 (stereo not drawn),i,.,?,.,i,26µM*
CCCCN1CC(c2nc3ccccc3n2CCCCOc2ccc(C)c(C)c2)CC1=O (stereo not drawn),i,.,10µM*,.,i,7.3µM*
CCN(CC)C(=O)c1c(NC(=O)c2cccc(C)c2)sc2c1CCC(C)C2 (stereo not drawn),?,.,23µM*,.,i,16µM*
Cc1ccccc1OCC(=O)N/N=C/c1ccncc1,i,14%,2%,12%,i,11%
O=C(CSC1=Nc2ccccc2N=C(c2ccc(F)cc2)C1)Nc1ccc(Cl)cc1,i,.,21µM*,.,i,26µM*
COC(=O)C1=C(C)N(Cc2ccccc2)C(=NCc2ccccc2)N[C@H]1c1cccc(F)c1,i,-13%,16µM*,-20%,i,8.2µM*
O=C(NCCc1csc(-c2cccnc2)n1)c1ccc(F)c(F)c1,13µM*,.,.,.,i,.
COCCNC(=O)CN1C(=O)COc2ccc(S(=O)(=O)N3CC(C)CC(C)C3)cc21 (stereo not drawn),i,4%,6%,-15%,i,-2%
O=C(c1ccc2c(c1)N(Cc1ccc(F)cc1)CCS2)N1CCN(c2ccccc2)CC1,?,.,21µM*,.,i,23µM*
O=C(CCS(=O)(=O)c1ccccc1)Nc1nccs1,i,2%,?,?,i,?
COc1ccc(O)c(C(=O)c2cnn(C(=O)c3cccc(N(C)C)c3)c2)c1,?,-6%,18µM*,-6%,i,18µM*
NC1=NC(c2ccccc2)CC(=O)N1 (stereo not drawn),i,0%,-16%,0%,i,-17%
SMILES,KB-V1 cytotox,HT1080 IDH1KD tx,TDP1 cell CPT,HT1080NT lethal,KB-3-1 tox,TDP1 cell noCPT
CC1(O)CC2C(CC1O)C2(C)C (stereo not drawn),.,.,-3%,.,.,-37%
COc1cccc(N(CC(=O)NCCSCc2ccco2)S(=O)(=O)c2ccccc2)c1,i,-2%,-25%,-7%,i,?
CN1CCN(c2ccc(NC(=O)c3sc4ccccc4c3Cl)cc2)CC1,i,-3%,12µM*,-5%,i,13µM*
O=C(NC1CCCCC1)c1ccc(CSc2nc3cccnc3n2Cc2ccc(F)cc2)cc1,i,.,?,.,i,13µM*
COc1cc(C(=O)NC2(C(F)(F)F)NC(=O)N(CCCc3ccccc3)C2=O)cc(OC)c1OC (stereo not drawn),i,-23%,?,-27%,i,?
O=C(Nc1nccs1)c1ccc(S(=O)(=O)N2CCOCC2)cc1,i,-15%,?,3%,i,16µM*
O=c1[nH]c(CN2CCN(S(=O)(=O)c3cccs3)CC2)nc2c(Br)cc(Br)cc12,?,2%,0%,?,i,0%
O=S(=O)(NOCc1ccc(Cl)cc1)c1ccc(Cl)cc1,i,-3%,-17%,-6%,i,-30%
CN1OC[C@@H]2CN[C@H](c3cccc(-c4cc(Cl)cc(Cl)c4)c3)C[C@@H]21,i,-9%,?,-1%,i,?
CCOC(=O)N1CCN(c2ccc(C(F)(F)F)cn2)CC1,?,9%,-28%,12%,i,-30%
Cc1ccc(OCC(=O)NCC(c2ccc(Cl)cc2)N2CCCCC2)cc1 (stereo not drawn),i,.,?,.,i,?
Cc1ccc(NC(=S)NCc2ccc3[nH]c4c(c3c2)CCCC4)cc1,i,-21%,?,-5%,i,13µM*
COc1ccc(Cl)cc1-c1cc(C(=O)Nc2ccccc2)[nH]n1,i,?,?,?,i,?
NCCCn1c(C(=O)c2ccc(Cl)cc2)c2ccc(C(F)(F)F)cc2[n+]1[O-],i,-14%,?,-1%,i,?
Cc1ccccc1-n1nc2c(c1NC(=O)c1c(-c3ccccc3Cl)noc1C)CSC2,i,-16%,-30%,-1%,i,21µM*
